{"source": "PubChem BioAssay (NCATS)", "note": "Results filed as inconclusive are left out. A call without a number means that no potency is given here. The source made the active and inactive calls. Calls come from the whole dose curve; as a rule, active = well fitted curve in the direction sought with a large enough effect; inconclusive = small, poorly fitted or top-dose-only effect, or another doubt; inactive = no such curve, though single readings can be large; an effect the other way counts as inactive or inconclusive. Potency is the fitted concentration of half-maximal effect."}
{"assay": "S16 Schwann cell viability assay (CellTiter-Glo assay) (AID 624031); note: nearly all actives have a fitted effect of over 70% in size", "conditions": "S16 rat Schwann cells viability, 24 h; series mostly up to 57.5 µM", "in_short": "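Counter-screen for cytotoxicity: parental S16 rat Schwann cells lacking the PMP22 reporters, treated 24 h with compound, viability from cellular ATP by CellTiter-Glo luminescence, normalized to DMSO (0%) and no-cell wells.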"}
{"smiles": "CCC1(c2ccccc2)C(=O)NC(=O)N(C(=O)c2ccccc2)C1=O", "note": "(centres undefined)", "Potency": "inactive"}
{"smiles": "CCC1(C)CC(=O)NC(=O)C1", "Potency": "inactive"}
{"smiles": "O=c1[nH]cc(N(CCCl)CCCl)c(=O)[nH]1", "Potency": "inactive"}
{"smiles": "CCC(=O)O[C@@](Cc1ccccc1)(c1ccccc1)[C@@H](C)CN(C)C", "Potency": "inactive"}
{"smiles": "CNC1(c2ccccc2Cl)CCCCC1=O", "note": "(centres undefined)", "Potency": "inactive"}
{"smiles": "O=C1CN(O)C(c2ccccc2)=c2cc(Cl)ccc2=N1", "Potency": "inactive"}
{"smiles": "c1csc(C2(N3CCCCC3)CCCCC2)c1", "Potency": "inactive"}
{"smiles": "CCCCNCC(O)c1ccc(O)cc1", "note": "(centres undefined)", "Potency": "inactive"}
{"smiles": "CCCC(C)(COC(N)=O)COC(=O)NC1CC1", "note": "(centres undefined)", "Potency": "inactive"}
{"smiles": "CCON=O", "Potency": "inactive"}
{"smiles": "N#CC1(N2CCCCC2)CCCCC1", "Potency": "inactive"}
{"smiles": "CCC1(CC)C(=O)NC(=O)N(C)C1=O", "Potency": "inactive"}
{"smiles": "CCCC(C)C1(CC)C(=O)NC(=O)NC1=O", "note": "(centres undefined)", "Potency": "inactive"}
{"smiles": "CC(N)Cc1ccc(O)cc1", "note": "(centres undefined)", "Potency": "inactive"}
{"smiles": "CC(=O)OC1CN2CCC1CC2", "note": "(centres undefined)", "Potency": "inactive"}
{"smiles": "COC1=CC=C2[C@H]3Cc4ccc(OC)c5c4[C@@]2(CCN3C)[C@H]1O5", "Potency": "inactive"}
{"smiles": "OC(c1ccccc1)(c1ccccc1)C1CN2CCC1CC2", "note": "(centres undefined)", "Potency": "inactive"}
{"smiles": "FC(F)OC(F)(F)C(F)Cl", "note": "(centres undefined)", "Potency": "inactive"}
{"smiles": "O=C1CCCCC1CN1CCCCC1", "note": "(centres undefined)", "Potency": "inactive"}
{"smiles": "C=CCN1CC[C@]23c4c5ccc(O)c4O[C@H]2[C@@H](O)C=C[C@H]3[C@H]1C5", "Potency": "inactive"}
{"smiles": "O=C1CN=C(c2ccccc2)c2cc(Cl)ccc2N1CC1CC1", "Potency": "inactive"}
{"smiles": "CCC1(c2ccccc2)C(=O)NC(=O)NC1=O", "Potency": "inactive"}
{"smiles": "O[C@H]1[C@H]2[C@H](O)CCCN2C[C@H]1O", "Potency": "inactive"}
{"smiles": "C=CCN1CCC23c4c5ccc(O)c4O[C@H]2C(=O)CC[C@@]3(O)C1C5", "note": "(some centres undefined)", "Potency": "inactive"}
{"smiles": "CC(=O)OO", "Potency": "inactive"}
{"smiles": "O=P(O)(O)C(Cl)(Cl)P(=O)(O)O", "Potency": "inactive"}
{"smiles": "S=C(S)N1CCNCC1", "Potency": "inactive"}
{"smiles": "COc1ccc2c3c1O[C@H]1C(=O)CC[C@H]4[C@@H](C2)N(C)CC[C@]314", "Potency": "inactive"}
{"smiles": "Oc1cccc[c]1[Hg][Cl]", "Potency": "1280 nM (active)"}
{"smiles": "CC(=O)O[C@H]1CC[C@H]2[C@@H]3CCC4=CC(=O)CCC4=C3C=C[C@]12C", "Potency": "inactive"}
{"smiles": "CN1CCCC(=C(c2cccs2)c2cccs2)C1", "Potency": "inactive"}
{"smiles": "Cn1sc(Cl)cc1=O", "Potency": "inactive"}
{"smiles": "CC(Cc1ccccc1)NC=O", "note": "(centres undefined)", "Potency": "inactive"}
{"smiles": "CNC(=O)Oc1ccccc1C(=O)Nc1ccccc1", "Potency": "inactive"}
{"smiles": "CN1C2CCC1CC(OC(c1ccccc1)c1ccc(Cl)cc1)C2", "note": "(centres undefined)", "Potency": "20300 nM (active)"}
{"smiles": "CC[N+](C)(CC)CCOC(=O)C(O)(c1ccccc1)c1ccccc1", "Potency": "inactive"}
{"smiles": "CCCCCCCCCC(=O)O[C@H]1CC[C@H]2[C@@H]3CCC4=CC(=O)CC[C@]4(C)[C@H]3CC[C@]12C", "Potency": "inactive"}
{"assay": "S16 Schwann cell PMP22 intronic element firefly luciferase assay (AID 624032); note: nearly all actives have a fitted effect of over 30% in size", "conditions": "S16 rat Schwann cells, PMP22 element FLuc, 24 h; series mostly up to 57.5 µM", "in_short": "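Rat S16 Schwann cells stably carrying a PMP22 intronic element-driven Fluc reporter were seeded overnight, then exposed to compounds for 24 h at 37 °C. Luminescence was normalized to PTC124 (positive control) and DMSO (0% activity).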"}
{"smiles": "CCC1(C)CC(=O)NC(=O)C1", "Potency": "inactive"}
{"smiles": "c1csc(C2(N3CCCCC3)CCCCC2)c1", "Potency": "inactive"}
{"smiles": "CCC1(CC)C(=O)NC(=O)N(C)C1=O", "Potency": "inactive"}
{"smiles": "COC1=CC=C2[C@H]3Cc4ccc(OC)c5c4[C@@]2(CCN3C)[C@H]1O5", "Potency": "inactive"}
{"smiles": "FC(F)OC(F)(F)C(F)Cl", "note": "(centres undefined)", "Potency": "inactive"}
{"smiles": "O=P(O)(O)C(Cl)(Cl)P(=O)(O)O", "Potency": "inactive"}
{"smiles": "Oc1cccc[c]1[Hg][Cl]", "Potency": "642 nM (active)"}
